Active and inactive are the calls of the source. Rule for the calls: active = hit-call score of the fitted dose curve at least 0.9, where 1 is the maximum; inactive = score below 0.9.

One may read the AC50 as the concentration giving half of the maximal activity seen.

The assay is described as follows: BSK_SAg_SRB: Viability Assessment in the BioMAP Diversity Plus: SAg Assay (AID 2283096).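 Note: hits may be either gain or loss of signal compared with DMSO.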 As to conditions: primary human HUVEC with PBMC. How it is done:
BSK_SAg is a cell-based, multiplexed-readout assay that uses umbilical vein endothelium and peripheral blood mononuclear cells, a human vascular primary cell co-culture, with measurements taken at 24 hours after chemical dosing in a 96-well plate.BSK_SAg_SRB is an assay component measured in the BSK_SAg assay. It measures protein content, a form of viability reporter, as detected with absorbance signals by Sulforhodamine staining technology.Data from the assay component BSK_SAg_SRB was analyzed into 1 assay endpoint. This assay endpoint, BSK_SAg_SRB, was analyzed with bidirectional fitting relative to DMSO as the negative control and baseline of activity. Using a type of viability reporter, gain or loss-of-signal activity can be used to understand changes in the signaling. Furthermore, this assay endpoint can be referred to as a primary readout, because this assay has produced multiple assay endpoints where this one serves a signaling function. To generalize the intended target to other relatable targets, this assay endpoint is annotated to the cell morphology intended target family, where the subfamily is cell conformation.
The levels of cell surface (or secreted, indicated by the prefix "s") biomarker endpoints were measured by ELISA. Overt cytotoxicity to cells in confluent adherent cultures (all systems other than the BT system) was assessed by measuring total protein levels using sulforhodamine B (SRB) staining in parallel cultures at the time of biomarker measurements, indicated as SRB endpoints. For proliferation assays for adherent cell types, individual cell types are cultured at sub-confluence and relative cell numbers quantified by SRB staining at time points optimized for each system (48 h: 3C and CASM3C systems; 72 h: BT and HDF3CGF systems; 96 h: SAg system). SRB was performed by staining cells with 0.1% SRB after fixation with 10% TCA and reading wells at 560 nm.Viability and proliferation of PBMC (T cells) was quantified by Alamar Blue reduction for the SAg and BT systems. For PBMC viability (referred to as PBMC Cytotoxicity within the assay endpoint names), cells were plated (75,000/well in a 96-well plate) and then chemical samples added for 1 h before addition of activators, SEB and TSST-1 (20 ng/mL final concentration each). Cells were incubated for 90 h. Then, Alamar Blue (20 uL/well) (Invitrogen, Cat DAL1100) was added for 6 h, and the plates were read with a fluorescence microplate reader at 546/580 nm (excitation/emission). For PBMC proliferation, cells were plated and activated as above but incubated for only 16 h prior to addition of Alamar Blue. Plates were read after 6 h.
For the compound `CCCCOC(=O)COC(=O)c1ccccc1C(=O)OCCCC`, the result was inactive. As to `CC(C)(C)c1cc([N+](=O)[O-])cc(C(C)(C)C)c1O`, the AC50 was 0.215 µM (active). Still for that read-out and setting: next, `Oc1cc(Cl)c(Cl)cc1Cl`: 27.6 µM (active). Turning to `OCCCCO`, the result was inactive.

`C=CC(Cl)CCl` (stereo not given): the result was inactive. On the same count and under the same terms, as for `OC(Cc1ccccc1Cl)(Cn1[nH]cnc1=S)C1(Cl)CC1` (stereo not given), the entry is “inactive”. The same measure, in the same setting: as for `CN(C)C(=S)S`, the entry is “inactive”; as for `N#Cc1cccnc1`, “inactive”. On to `CCN(CC)C(=O)C(Cl)=C(C)OP(=O)(OC)OC`, for which the result was inactive. In the case of `N#CCCC(Br)(C#N)CBr` (stereo not given), the AC50 was 11.5 µM (active).

As for `Cc1ccccc1OP(=O)(Oc1ccccc1)Oc1ccccc1`, the AC50 was 31.6 µM (active). For `Cc1ccc2nc3sc(=O)sc3nc2c1`, the half-maximal activity concentration (AC50) is 5 µM (active). As to `Cc1cccc(OP(=O)(Oc2cccc(C)c2)Oc2cccc(C)c2)c1`, the result was inactive. Turning to `O=C(O)COc1cc(Cl)c(Cl)cc1Cl`, the outcome was inactive. With `O=S(=O)(C(Cl)(Cl)Cl)C(Cl)(Cl)Cl`, the AC50 is 3.74 µM (active). Regarding `Clc1cccc(Cl)c1`, the result was inactive. Still for that read-out and setting: as for `CCCCN(CCCC)C(=S)[S-].CCCCN(CCCC)C(=S)[S-].[Ni+2]`, the entry is “inactive”.

With `Nc1c(Oc2ccccc2)cc(O)c2c1C(=O)c1ccccc1C2=O`, the AC50 is 2.22 µM (active).

With `CC(C)=CC1C(C(=O)OCc2cccc(Oc3ccccc3)c2)C1(C)C` (stereo not given), the AC50 is 24.9 µM (active). Same read-out and setting: as for `O=C(O)C1(c2ccc3c(c2)OC[C@H](Cc2ccc(-c4ccccc4)cc2)[C@H]3O)CCCC1`, the figure is 27.3 µM (active). Consider `C[C@]12CC[C@@H](O)C[C@@H]1CC[C@@H]1[C@@H]2CC[C@]2(C)C(=O)CC[C@@H]12`, for which the outcome was inactive. With `CC(C)(COCC1CO1)COCC1CO1` (stereo not given), the outcome was inactive. On the same count and under the same terms, as for `Cc1cc(Cl)ccc1N`, the entry is “inactive”. Consider `NC(=O)CCl`, for which the outcome was inactive. On to `c1ccc2sc(SNC3CCCCC3)nc2c1`, for which the result was inactive. Turning to `COCC(=O)N(c1c(C)cccc1C)[C@H](C)C(=O)OC`, the result was inactive. As to `Cc1ccc(OP(=O)(Oc2ccc(C)cc2C)Oc2ccc(C)cc2C)c(C)c1`, the AC50 was 20 µM (active). For the compound `Oc1c(Br)cc(Br)cc1Br`, the half-maximal activity concentration (AC50) is 31.7 µM (active). As to `CCCCCCCCCCCCc1cccc(S(=O)(=O)O)c1`, the result was inactive.

As to `CC(C)(C)c1ccccc1O`, the result was inactive. Turning to `Cc1ccccc1OP(=O)(Oc1ccccc1C)Oc1ccccc1C`, the AC50 was 9.8 µM (active). Take `CCCCCCCCCCCCN(C)C`: the result was inactive.

With `CC(C)O.CC(C)O.OCCN(CCO)CCO.OCCN(CCO)CCO.[Ti]`, the result was inactive.

With `CCOC(=O)CC(=O)CCl`, the result was inactive.

With `O=C1C=CC(=O)c2ccccc21`, the AC50 is 5.33 µM (active). Consider `OCCN(CCO)CCO`, for which the outcome was inactive. Same read-out and setting: next, `Cc1cc(C(C)(C)c2ccc(O)c(C)c2)ccc1O`: “inactive”; `O=S(=O)(c1ccc(Cl)cc1)c1cc(Cl)c(Cl)cc1Cl`: “inactive”. In the case of `O=c1oc2ccccc2c(O)c1C(CC(O)c1ccc(-c2ccc(Br)cc2)cc1)c1ccccc1` (stereo not given), the AC50 was 19.1 µM (active). Same read-out and setting: next, `CC(C)N(C(=O)CCl)c1ccccc1`: 33.8 µM (active).

These data come from PubChem BioAssay (EPA / NIEHS).
